Source: PubChem BioAssay AID1851 (National Center for Advancing Translational Sciences (NCATS), 2009)
In all, about 16,000 compounds went through this assay and about 5,100 (32%) were called active. Not shown: some 25% with an inconclusive outcome. This is one part of the list. Unmarked numbers belong to inactive results. Calls follow the shape of the dose curve; as a rule, active = well fitted curve in the direction sought with a large enough effect; inconclusive = small, poorly fitted or top-dose-only effect, or effect the other way; inactive = no such curve, though single readings can be large or run the other way.

target: Cytochrome P450 3A4 (Homo sapiens) (UniProt P08684); experiment: Cytochrome panel assay with activity outcomes; conditions: recombinant CYP, pro-luciferin dealkylation, luminescence, p450-cyp3a4; series mostly up to 57.1 µM; activity, negative = inhibition: at the top concentration
% is scaled to controls: 0 for no effect and ±100 for the full control effect.

Sequence of Cytochrome P450 3A4 (Homo sapiens) (P08684 whole entry, looked up): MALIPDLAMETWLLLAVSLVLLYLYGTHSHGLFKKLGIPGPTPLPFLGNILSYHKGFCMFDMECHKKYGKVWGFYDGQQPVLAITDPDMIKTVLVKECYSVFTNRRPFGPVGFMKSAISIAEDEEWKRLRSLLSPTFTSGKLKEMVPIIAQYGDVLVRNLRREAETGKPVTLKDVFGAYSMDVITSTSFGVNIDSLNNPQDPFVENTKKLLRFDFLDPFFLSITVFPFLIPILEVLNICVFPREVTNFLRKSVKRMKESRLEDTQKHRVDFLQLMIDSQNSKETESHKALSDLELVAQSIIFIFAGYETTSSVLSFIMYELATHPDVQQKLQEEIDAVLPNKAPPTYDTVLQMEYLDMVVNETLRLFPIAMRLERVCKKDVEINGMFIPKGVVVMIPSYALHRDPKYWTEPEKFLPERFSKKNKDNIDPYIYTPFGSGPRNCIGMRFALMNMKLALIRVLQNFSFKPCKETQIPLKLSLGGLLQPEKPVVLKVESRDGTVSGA

SMILES	activity, negative = inhibition	AC50
COc1cccc(-c2nc(NCc3cccs3)c3ccccc3n2)c1		3.16 µM (active)
COc1ccc(N2CCC(CNC(=O)Nc3ccc(OC)cc3OC)C2)cc1 (stereo unspecified)		7.08 µM (active)
CN(C)c1ccc(-c2nccc(NCc3cccs3)n2)cc1		12.6 µM (active)
O=C(O)c1cc(N=Cc2ccccc2O)cc(C(=O)O)c1	-17.4% [at 11.4 µM]	
CCNC(=S)NNC(=O)c1cccc(Br)c1	-9.08%	
CN(C)C(CNC(=O)NC1CCCCC1)c1cccnc1 (stereo unspecified)		15.8 µM (active)
O=C(C[C@@H](c1ccccc1)N1CCCCC1)c1ccccc1	-9.31% [at 11.4 µM]	
Clc1ccc(Cc2nc(-c3cccnc3)no2)cc1		2.51 µM (active)
CC(=O)[C@H]([C@@H](c1ccccc1)N1CCOCC1)N1CCOCC1	-29.9% [at 11.4 µM]	
CCOc1nnc(C)c2c(C)n(-c3ccc(Cl)cc3)nc12	-23.4%	
NS(=O)(=O)c1cc(C(=O)O)c(Cl)c([N+](=O)[O-])c1Cl	-5.24% [at 11.4 µM]	
NC1=NC(=O)/C(=C/c2cccs2)S1	10.4%	
Nc1ccc(S(=O)(=O)Nc2cnc3ccccc3n2)cc1	-8.37% [at 11.4 µM]	
O=C1[C@@H]2[C@@H](C(=O)N1c1ccc(OCc3ccccc3)cc1)[C@@H]1c3ccccc3[C@@H]2[n+]2ccccc21	-9.33% [at 11.4 µM]	
c1ccc(CNc2ccnc(-c3ccc4c(c3)OCO4)n2)cc1		0.794 µM (active)
COc1ccc(/C=N/NC(=O)CCCOc2ccc(Cl)cc2Cl)cc1[N+](=O)[O-]		14.1 µM (active)
O=C(CN1CCN(S(=O)(=O)c2ccc(F)cc2)CC1)Nc1ccc(Cl)c(C(F)(F)F)c1		5.01 µM (active)
CC(Cc1ccccc1)NC(=O)CSc1nc2nc3c(cc2c(=O)n1-c1ccccc1)COC(C)(C)C3 (stereo unspecified)		7.94 µM (active)
Cc1cc(C)c(NC(=O)CSc2nnc(Cc3cccn3C)n2-c2ccc(F)cc2)c(C)c1		1.58 µM (active)

SMILES	activity, negative = inhibition	AC50
Cc1ccc(Cn2cnc3c(nnn3Cc3ccc(Cl)cc3)c2=O)cc1		3.16 µM (active)
CCCC/C=C/C(NC(=O)Oc1cccc(C(F)(F)F)c1)c1ccccc1 (stereo unspecified)		15.8 µM (active)
CC(=O)Nc1ccc(NC(=O)c2ccccc2CC[N+](=O)[O-])cc1		1.78 µM (active)
COc1ccc(Cc2nnc(NC(=O)c3ccco3)s2)cc1	13.7%	
CN(C)c1ncc2nc(-c3cc(F)cc(F)c3)c(=O)n(C[C@H]3CCCO3)c2n1	-8.08%	
Fc1ccc(Nc2ncncc2-c2ccccc2C(F)(F)F)cc1		0.398 µM (active)
C#CCn1c(S(=O)(=O)Cc2ccc(OC)cc2)nc(-c2ccccc2)c1-c1ccccc1		6.31 µM (active)
Cc1ccc2c(CC(=O)OCc3cc(=O)n4c(n3)sc3ccccc34)coc2c1		7.94 µM (active)
Cn1c(=O)[nH]c(=O)c2c1nc(CN1CCOCC1)n2CCCO	0.641%	
Cc1ccc(S(=O)(=O)N(CC(=O)N/N=C/c2ccc(F)cc2)c2cccc3cccnc23)cc1		1.26 µM (active)
CC1=NN(c2ccc(S(=O)(=O)O)cc2)C(=O)/C1=C\c1ccc(Cl)cc1	2.74% [at 11.4 µM]	
Clc1ccccc1-c1cncnc1NCc1cccs1		0.501 µM (active)
COC(=O)Nc1nc2ccc(Sc3ccccc3)cc2[nH]1	-22.1% [at 25.6 µM]	
O[C@H](CN1CCN(c2cccc(Cl)c2)CC1)C(c1ccccc1)c1ccccc1	-19.9%	
O=C(CNC(=O)c1ccccn1)N/N=C/c1ccccc1	-5.67% [at 2.29 µM]	
Nc1nnnn1/N=C\c1ccc(Cl)c([N+](=O)[O-])c1	-9.78%	
O=C(O)Cc1cc2ccccc2nc1C(=O)O	9.42%	
COc1ccccc1-n1c(SCC(=O)N2CCCC2)nc2cccnc21		15.8 µM (active)
COC(=O)N1CCC2(CCN(C(=O)Nc3ccc(OC)cc3)CC2)CC1	14.5%	

SMILES	activity, negative = inhibition	AC50
Clc1ccc(C2=C3CCCCn4c(-c5ccccc5)c[n+](c43)C2)cc1	-17%	
COC(=O)C1C(O)=C(C=NCc2ccccc2)C(=O)CC1(C)C (stereo unspecified)	-8.8%	
CCN(CC)C(=O)CSc1nnc(C2CCCCC2)o1		inactive
O=C(CSc1nnc2c3ccccc3c3ccccc3c2n1)Nc1ccccc1	1.75% [at 2.29 µM]	
CC(C)(C)C(=O)[C@H]1[C@H](c2ccccc2)[C@@]2(N=C(c3ccccc3)OC2=O)C2c3ccccc3C=NN21 (stereo partly specified)	-20.3% [at 2.29 µM]	
CN(C)c1oc(-c2ccccc2)nc1C#N	-21.4%	
c1ccc2sc(SCCSc3nc4ccccc4s3)nc2c1	14.9% [at 11.4 µM]	
Cc1cccc(OCCCCCn2ccnc2)c1		0.562 µM (active)
C[N+](C)(C)c1nc(N)nc2c1ncn2[C@H]1O[C@@H](CO)[C@@H](O)[C@H]1O	16.1% [at 11.4 µM]	
CCc1nc(SCC(=O)NNC(=O)C2CCCCC2)c2ccccc2n1	12.1%	
CCCN(C(=S)Nc1ccccc1)C1CCS(=O)(=O)C1 (stereo unspecified)	-16.8%	
Cc1noc(C)c1-c1nc(Nc2ccncc2)c2ccccc2n1		0.316 µM (active)
Cn1c(=O)c(-c2cc(F)cc(F)c2)nc2cnc(N3CCOCC3)nc21	17.1%	
CC(=O)Nc1nnc(CCN2CCCCC2)s1	18%	
CC(C)OC(=O)CC12CN(C)CC(CC(=O)OC(C)C)(CN(C)C1)C2=O	15.3% [at 2.29 µM]	
CN1CCc2[nH]nc(-c3n[nH]c4c3CN(C)CC4)c2C1	-6.16% [at 11.4 µM]	
COc1ccccc1CNc1cc(-c2cccnc2)ncn1		0.631 µM (active)
O=[N+]([O-])c1ccc(Cl)c(-c2ccc(/C=N/c3c(-c4ccco4)nc4ccccn34)o2)c1	-6.34%	
